± gives the standard deviation of the averaged measurements. In all, about 1,800 compounds were measured (“GFP- (p16Ink4a-) cell count relative to negative-control wells”: median about 0.99, lowest 2% from about 0.5 on). The entries come from a sample that favours the lowest values as a whole.

In the assay the test system is mouse p16Ink4a+/- lung fibroblasts (INKBRITE, bleomycin-injured). Description: GFP- (p16Ink4a-) cell count relative to negative-control wells (fold of vehicle); higher = more p16Ink4a- cells surviving. Particulars: 1 µM; 3 days.
With `O=C(O)CCc1ccc(NCc2cccc(Oc3ccccc3)c2)cc1`, the GFP- amounted to 0.98.

As to `Nc1cc(C(Cl)=C(Cl)Cl)c(S(N)(=O)=O)cc1S(N)(=O)=O` [Clorsulon], the GFP- stood at 1.08.

Compound `Cc1c(OCC(F)(F)F)ccnc1C[S@@](=O)c1nc2ccccc2[nH]1` [Dexlansoprazole] came in with a GFP- of 0.956.

For `CNC(=O)[C@H](Cc1ccccc1)NC(=O)[C@H](CC(C)C)[C@H](CSc1cccs1)C(=O)NO` [Batimastat], the GFP- came to 1.08.

Compound `CCOC(=O)C1=C(C)N=C(C)/C(=C(/O)OCC)C1c1ccccc1/C=C/C(=O)OC(C)(C)C` (stereo not drawn) [Lacidipine] had a GFP- of 1.08.

Regarding `CN1CCC(NC(=O)c2cc(-c3c(O)cc(O)cc3Oc3ccc([N+](=O)[O-])cc3)on2)CC1`, the GFP- came to 1.03.

`O=C(NOCC(O)CO)c1cc(Br)c(F)c(F)c1Nc1ccc(I)cc1F` (centres undefined) gave a GFP- of 0.818.

`Cc1nc(O)c2cc(CN(C)c3ccc(C(=O)N[C@@H](CCC(=O)O)C(=O)O)s3)ccc2n1` [Raltitrexed] came in with a GFP- of 1.01.

`Cc1cc(=O)oc2cc(O)ccc12` [7-hydroxy-4-methyl-2H-chromen-2-one] came in with a GFP- of 1.08.

As for `Cc1[nH]c(/C=C2\C(=O)Nc3ccccc32)c(C)c1CCC(=O)O` [Orantinib], the GFP- was 1.09.

Compound `C[C@@H]1O[C@@H](O[C@H]2[C@H](Oc3cc(O)c4c(c3)O[C@H](c3ccc(O)cc3)CC4=O)O[C@H](CO)[C@@H](O)[C@@H]2O)[C@H](O)[C@H](O)[C@H]1O` [Naringin] gave a GFP- of 1.1.

Consider `CCNC(=O)c1[nH]nc(-c2cc(Cl)c(O)cc2O)c1-c1ccc(OC)cc1`, for which the GFP- is 0.89.

The compound `CNC(=O)c1ccccc1Nc1nc(Nc2ccc(N3CCOCC3)cc2OC)ncc1Cl` came in with a GFP- of 0.742.

`C[C@H](NC(=O)[C@@H](O)c1cc(F)cc(F)c1)C(=O)N[C@@H]1C(=O)N(C)c2ccccc2-c2ccccc21` came in with a GFP- of 0.963.

In the case of `CCN(CC)C(=S)SSC(=S)N(CC)CC` [Disulfiram], the GFP- is 0.453.

As to `CC1(C)CCC2=C(O1)c1ccccc1C(=O)C2=O` [beta-Lapachone], the GFP- stood at 1.08.

`CC1(C)Cc2c(-c3ccccc3)c(-c3ccc(Cl)cc3)c(CC(=O)O)n2C1` [Licofelone] displayed a GFP- of 0.892.

In the case of `Cc1c(CN2CCN(C(=O)[C@H](C)O)CC2)sc2c(N3CCOCC3)nc(-c3cnc(N)nc3)nc12`, the GFP- was 0.612.

The compound `C[C@]12CC[C@H](O)CC1=CCC1C2CC[C@]2(C)C(n3cnc4ccccc43)=CCC12` (some centres undefined) [Galeterone] displayed a GFP- of 1.11.

`Cc1cc(CN2CCN(c3c(Br)cnc4[nH]c(-c5ccc(N6CCN(C)CC6)cc5)nc34)CC2)no1` yielded a GFP- of 0.664 ± 0.17.

With `C=C1C(=O)O[C@@H]2/C=C(\C)CC/C=C(\C)CC[C@@H]12` [Costunolide], the GFP- worked out at 1.1.

The compound `COc1c2ccoc2cc2oc(=O)ccc12` [Bergapten] gave a GFP- of 1.08.

Regarding `C#Cc1cccc(Nc2ncnc3cc(OC)c(OCCCCCCC(=O)NO)cc23)c1`, the GFP- was found to be 1.01 ± 0.091.

Compound `Cc1ccc(-n2sc(=O)n(Cc3ccc(F)cc3)c2=O)cc1` gave a GFP- of 1.1.

For the compound `CCCC(=O)Nc1cccc(NC(=O)c2ccccc2Br)c1`, the GFP- was 1.03.

The compound `COc1ccc(CNc2nc(N3CCC[C@H]3CO)ncc2C(=O)NCc2ncccn2)cc1Cl` [Avanafil] displayed a GFP- of 1.06.

As for `Cc1c(-c2ccccc2)oc2c(C(=O)OCCN3CCCCC3)cccc2c1=O` [Flavoxate], the GFP- was determined as 1.1.

For `CC1(C)O[C@@H]2C[C@H]3[C@@H]4CCC5=CC(=O)CC[C@]5(C)[C@@]4(F)[C@@H](O)C[C@]3(C)[C@]2(C(=O)CCl)O1` [Halcinonide], the GFP- stood at 1.02.

Take `COc1ccc(-c2ccc3cc(C(=O)O)ccc3c2)cc1C12CC3CC(CC(C3)C1)C2` [Adapalene]: the GFP- worked out at 1.05.

As to `C[C@H]1C[C@@H]2[C@H]([C@@H](O)C[C@@]3(C)[C@H]2CC[C@]3(O)C(=O)CO)[C@@]2(C)C=CC(=O)C=C12` [Methylprednisolone], the GFP- was found to be 0.847.

`FC(F)c1nc2ccccc2n1-c1nc(N2CCOCC2)nc(N2CCOCC2)n1` had a GFP- of 0.711.

`COc1cc2nccc(Oc3ccc(NC(=O)C4(C(=O)Nc5ccc(F)cc5)CC4)cc3)c2cc1OC` [Cabozantinib] returned a GFP- of 0.824.

Compound `CN1CCN(S(=O)(=O)c2ccc(-c3cnc(N)c(C(=O)Nc4cccnc4)n3)cc2)CC1` gave a GFP- of 0.998.

`C[C@@H](CN1CC(=O)NC(=O)C1)N1CC(=O)NC(=O)C1` [Dexrazoxane] registered a GFP- of 0.899.

Compound `COc1ccc(C[C@H](NC(=O)[C@H](C)NC(=O)CN2CCOCC2)C(=O)N[C@@H](Cc2ccccc2)C(=O)[C@]2(C)CO2)cc1` returned a GFP- of 0.791.

Compound `C[C@@H]1CN(c2c(F)c(N)c3c(=O)c(C(=O)O)cn(C4CC4)c3c2F)C[C@H](C)N1` [Sparfloxacin] registered a GFP- of 1.02.

`O=c1cc(-c2ccccc2)oc2cc(O)cc(O)c12` [Chrysin]: the GFP- worked out at 0.996.

The compound `CC(C)CN(C[C@@H](O)[C@H](Cc1ccccc1)NC(=O)O[C@H]1CCOC1)S(=O)(=O)c1ccc(N)cc1` [Amprenavir] returned a GFP- of 1.01.

Consider `CNCC[C@@H](Oc1ccccc1C)c1ccccc1` [Atomoxetine], for which the GFP- came out at 1.04.

As for `COC(=O)C1=C(C#N)N=C(C)/C(=C(\O)OC(C)C)C1c1cccc([N+](=O)[O-])c1` (centres undefined) [Nilvadipine], the GFP- turned out to be 0.683.

In turn, `CN(C)c1ccc(C(=C2C=CC(=[N+](C)C)C=C2)c2ccc(N(C)C)cc2)cc1` [Gentian Violet] gave a GFP- of 0.494.

`CC(C)N(CCCNC(=O)Nc1ccc(C(C)(C)C)cc1)C[C@H]1O[C@@H](n2cc(Br)c3c(N)ncnc32)[C@H](O)[C@@H]1O` came in with a GFP- of 1.01 ± 0.042.

`O=C1c2c(O)ccc(O)c2C(=O)c2c(NCCNCCO)ccc(NCCNCCO)c21` [Mitoxantrone] yielded a GFP- of 0.503.

With `CCO/C(O)=C1\C(C)=NC(C)=C(C(=O)OC)C1c1cccc([N+](=O)[O-])c1` (stereo not drawn) [Nitrendipine], the GFP- stood at 1.18.

Source of the values: the supplement of paper PMC11060735.
